Source: PubChem BioAssay (Tox21)
“And” between values parts separate entries of the source, which are not always exact repeats. Identical values can stand only once. Results filed as inconclusive are left out. The source made the active and inactive calls. Unless noted, the call rests on the fitted dose curve; in most records, active means well fitted curve in the direction sought with a large enough effect in the repeat runs; inconclusive means weak or mixed curves; inactive means no such curve, though single readings can be large; an effect the other way counts as inactive or inconclusive.

test system: not listed separately; assay: qHTS assay to identify small molecule antagonists of the androgen receptor (AR) signaling pathway - cell viability counter screen (AID 743033; further: nearly all actives have a fitted effect of over 45% in size; further: potency means the concentration at half of the fitted maximal effect); conditions: AR-bla HEK293 viability, CellTiter-Glo luminescence, 16 h; series mostly up to 58.5 µM; activity change, negative = cytotoxicity: at the top concentration
On the % scale 0 is the no-effect control and ±100 the full control effect.

| SMILES | Potency | activity change, negative = cytotoxicity |
| --- | --- | --- |
| O=Nc1ccc(Nc2ccccc2)cc1 | 17.5 µM (active) and 30.9 µM (active) | – |
| CC1=C(C=O)C(C)(C)CC=C1 | – | -3% [at 78.9 µM] (inactive) |
| CC(C)(C)c1cc(C(C)(C)C)c(O)c(C(C)(C)C)c1 | – | 0.996% (inactive) |
| Nc1cc(S(=O)(=O)O)cc2cc(S(=O)(=O)O)cc(O)c12 | inactive | – |
| CC(C)(C)c1ccccc1 | – | -1.53% (inactive) |
| O=C(O)CCc1ccccc1 | – | 0.828% (inactive) |
| CCC[C@H](N[C@@H](C)C(=O)N1[C@H](C(=O)O)C[C@@H]2CCCC[C@@H]21)C(=O)OCC | – | -5.53% (inactive) |
| CN(C)c1ccc2nc3ccc(=[N+](C)C)cc-3sc2c1 | 1.87 µM (active) and 3.09 µM (active) | – |
| CCCCC(CC)COC(=O)CC(C(=O)OCC(CC)CCCC)S(=O)(=O)O (stereo not drawn) | – | -27.4% (inactive) |
| Nc1nc2ccccc2[nH]1 | inactive | – |
| Cc1ccc(S(=O)(=O)Oc2ccc(N=Nc3ccc(-c4ccc(N=Nc5c(O)ccc6cc(S(=O)(=O)O)cc(S(=O)(=O)O)c56)c(C)c4)cc3C)cc2)cc1 | – | -17.4% [at 78.9 µM] (inactive) |
| CC[C@@H](N)CO | – | 1.47% [at 78.9 µM] (inactive) |
| Cc1cc(C(C)(C)C)c(O)c(C(C)(C)C)c1 | inactive | – |

target: Androgen receptor (Homo sapiens) (UniProt P10275); assay: qHTS assay to identify small molecule antagonists of the androgen receptor (AR) signaling pathway (AID 743035; active means well fitted inhibition curve with a large enough effect in the signal ratio in the repeat runs, not every such curve was filed as active; the % refers to the signal ratio; further: potency means the concentration at half of the fitted maximal effect); conditions: HEK293 AR-UAS-bla, R1881-stimulated, beta-lactamase FRET, 16 h; series mostly up to 58.5 µM; activity change, negative = inhibition: at the top concentration
Sequence (P10275 whole entry, looked up): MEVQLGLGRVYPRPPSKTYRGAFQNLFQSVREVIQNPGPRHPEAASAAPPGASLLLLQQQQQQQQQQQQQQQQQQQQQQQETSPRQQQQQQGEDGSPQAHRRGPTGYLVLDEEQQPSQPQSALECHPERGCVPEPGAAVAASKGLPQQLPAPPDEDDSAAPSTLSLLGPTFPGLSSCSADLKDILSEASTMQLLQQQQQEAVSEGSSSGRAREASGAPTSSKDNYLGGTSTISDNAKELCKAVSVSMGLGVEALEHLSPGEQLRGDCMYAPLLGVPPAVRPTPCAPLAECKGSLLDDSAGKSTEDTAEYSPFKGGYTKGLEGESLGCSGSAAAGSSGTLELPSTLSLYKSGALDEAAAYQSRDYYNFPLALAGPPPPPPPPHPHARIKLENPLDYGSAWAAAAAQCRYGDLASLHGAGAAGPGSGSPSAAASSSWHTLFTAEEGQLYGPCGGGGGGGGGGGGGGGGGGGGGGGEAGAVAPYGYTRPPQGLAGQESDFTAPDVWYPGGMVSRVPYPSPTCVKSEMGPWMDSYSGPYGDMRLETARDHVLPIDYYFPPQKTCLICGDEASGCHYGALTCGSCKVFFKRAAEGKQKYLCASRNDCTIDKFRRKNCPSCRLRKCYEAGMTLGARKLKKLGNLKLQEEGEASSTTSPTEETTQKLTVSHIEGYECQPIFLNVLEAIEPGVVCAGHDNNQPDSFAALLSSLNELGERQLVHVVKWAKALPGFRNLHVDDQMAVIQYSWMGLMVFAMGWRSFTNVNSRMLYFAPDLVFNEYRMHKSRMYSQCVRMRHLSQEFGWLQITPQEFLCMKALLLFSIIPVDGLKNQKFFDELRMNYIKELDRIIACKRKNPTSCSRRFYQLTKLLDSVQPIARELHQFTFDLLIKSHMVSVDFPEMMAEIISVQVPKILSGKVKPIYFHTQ
How it was run: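 R1881 agonist challenge of a HEK293 UAS-beta-lactamase AR reporter line in the presence of compound (16 h, 37C); signal taken as FRET fluorescence after 2 h with LiveBLAzer B/G substrate at room temperature.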

| SMILES | activity change, negative = inhibition | Potency |
| --- | --- | --- |
| BrC1CCC(Br)C(Br)CCC(Br)C(Br)CCC1Br (stereo not drawn) | -15.3% (inactive) | – |
| Nc1nc(=S)c2[nH]cnc2[nH]1 | – | 16.9 µM (active) and 10.7 µM (active) and 6.92 µM (active) |
| CC(C)CCOCc1ccccc1 | 1.44% (inactive) | – |
| Cc1ccc(-c2cc(C(F)(F)F)nn2-c2ccc(S(N)(=O)=O)cc2)cc1 | – | 23.9 µM (active) |
| CCC(C)(Oc1ccc(C2(c3ccc(OC(C)(CC)C(=O)O)cc3)CCCCC2)cc1)C(=O)O (stereo not drawn) | -27.8% (inactive) | – |
| O=Cc1ccc(Cl)cc1 | 7.02% (inactive) | – |
| Cc1ccc(S(=O)(=O)Oc2ccc(N=Nc3ccc(-c4ccc(N=Nc5c(O)ccc6cc(S(=O)(=O)O)cc(S(=O)(=O)O)c56)c(C)c4)cc3C)cc2)cc1 | – | inactive |
| CCN(CC)C(=O)Nc1ccc(OCC(O)CNC(C)(C)C)c(C(C)=O)c1 (stereo not drawn) | 26.7% (inactive) | – |

target: Androgen receptor (Homo sapiens) (UniProt P10275); assay: qHTS assay to identify small molecule agonists of the androgen receptor (AR) signaling pathway (AID 743036; active means well fitted activation curve with a large enough effect in the signal ratio in the repeat runs, with a control signal flat, not every such curve was filed as active; the % refers to the signal ratio; further: potency means the concentration at half of the fitted maximal effect); conditions: HEK293 AR-UAS-bla GripTite, beta-lactamase FRET ratio, 16 h; series mostly up to 62.4 µM; activation: at the top concentration
How it was run: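 Activation was read as beta-lactamase FRET signal from LiveBLAzer B/G substrate, added for 2 h at room temperature. Before that, GeneBLAzer AR-UAS-bla GripTite (HEK293) cells had 16 h compound exposure at 37C.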

| SMILES | Potency | activation |
| --- | --- | --- |
| BrC1CCC(Br)C(Br)CCC(Br)C(Br)CCC1Br (stereo not drawn) | inactive | – |
| Nc1nc(=S)c2[nH]cnc2[nH]1 | inactive | – |
| CC(C)CCOCc1ccccc1 | – | 10.2% (inactive) |
| Cc1ccc(-c2cc(C(F)(F)F)nn2-c2ccc(S(N)(=O)=O)cc2)cc1 | inactive | – |
| Nc1ccc(O)cc1 | inactive | – |
| CCC(C)(Oc1ccc(C2(c3ccc(OC(C)(CC)C(=O)O)cc3)CCCCC2)cc1)C(=O)O (stereo not drawn) | – | 0.0268% (inactive) |
| O=Cc1ccc(Cl)cc1 | 19.4 µM (active) | – |
| Cc1ccc(S(=O)(=O)Oc2ccc(N=Nc3ccc(-c4ccc(N=Nc5c(O)ccc6cc(S(=O)(=O)O)cc(S(=O)(=O)O)c56)c(C)c4)cc3C)cc2)cc1 | – | -12% (inactive) |
| CCN(CC)C(=O)Nc1ccc(OCC(O)CNC(C)(C)C)c(C(C)=O)c1 (stereo not drawn) | – | -0.0126% (inactive) |

target: Androgen receptor (Homo sapiens) (UniProt P10275); assay: qHTS assay to identify small molecule agonists of the androgen receptor (AR) signaling pathway using the MDA cell line (AID 743040; further: nearly all actives have a fitted effect of over 20% in size); conditions: MDA-kb2 AR-luc cells, MMTV luciferase, 16 h, hits give high values; series mostly up to 70.3 µM; activity change: at the top concentration
How it was run: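 Cell-based luciferase reporter: MDA-kb2, MMTV promoter (AR + GR response elements). 16 h compound exposure at 37C; ONE-Glo, 30 min RT, luminescence.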

| SMILES | outcome | activity change |
| --- | --- | --- |
| BrC1CCC(Br)C(Br)CCC(Br)C(Br)CCC1Br (stereo not drawn) | inactive | – |
| Nc1nc(=S)c2[nH]cnc2[nH]1 | inactive | – |
| CC(C)CCOCc1ccccc1 | – | 0.642% (inactive) |
| Cc1ccc(-c2cc(C(F)(F)F)nn2-c2ccc(S(N)(=O)=O)cc2)cc1 | inactive | – |
| C=CC(=O)OCCCCCCOC(=O)C=C | inactive | – |
| Nc1ccc(O)cc1 | inactive | – |
| CCC(C)(Oc1ccc(C2(c3ccc(OC(C)(CC)C(=O)O)cc3)CCCCC2)cc1)C(=O)O (stereo not drawn) | – | 2.62% (inactive) |
| O=Nc1ccc(Nc2ccccc2)cc1 | inactive | – |
| Cc1ccc(S(=O)(=O)Oc2ccc(N=Nc3ccc(-c4ccc(N=Nc5c(O)ccc6cc(S(=O)(=O)O)cc(S(=O)(=O)O)c56)c(C)c4)cc3C)cc2)cc1 | inactive | – |
| CCN(CC)C(=O)Nc1ccc(OCC(O)CNC(C)(C)C)c(C(C)=O)c1 (stereo not drawn) | – | -0.197% (inactive) |

test system: not listed separately; assay: qHTS assay to identify small molecule antagonists of the androgen receptor (AR) signaling pathway using the MDA cell line - cell viability counter screen (AID 743041; further: nearly all actives have a fitted effect of over 45% in size; further: potency means the concentration at half of the fitted maximal effect); conditions: MDA-kb2 viability, CellTiter-Fluor, 16 h, cells co-treated with R1881 androgen agonist; series mostly up to 70.3 µM; viability change, negative = cytotoxic: at the top concentration
How it was run: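 In this qHTS counter assay, fluorescence intensity after CellTiter-Fluor addition indicated viability of MDA-kb2 AR-luc cells given compounds and R1881 for 16 h at 37C.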

| SMILES | viability change, negative = cytotoxic | Potency |
| --- | --- | --- |
| CCCCOCCOC(=O)c1ccccc1C(=O)OCCOCCCC | 31.6% (inactive) | – |
| O=C(O)CP(=O)(O)O | -0.393% (inactive) | – |
| NC12CC3CC(CC(C3)C1)C2 | -1.9% (inactive) | – |
| Cc1cccc(O)c1C | – | inactive |
| [Cl][In]([Cl])[Cl] | – | inactive |
| BrC1CCC(Br)C(Br)CCC(Br)C(Br)CCC1Br (stereo not drawn) | – | inactive |
| Nc1nc(=S)c2[nH]cnc2[nH]1 | – | inactive |
| O=C(Oc1ccccc1)c1ccccc1O | – | inactive |
| CC(C)CCOCc1ccccc1 | 5.39% (inactive) | – |
| Cc1ccc(-c2cc(C(F)(F)F)nn2-c2ccc(S(N)(=O)=O)cc2)cc1 | -0.988% (inactive) | – |
| CCCCC/C=C/CC1CC(=O)OC1=O (stereo not drawn) | -5.16% (inactive) | – |
| C=CC(=O)OCCCCCCOC(=O)C=C | – | inactive |
| Cc1occc(=O)c1OC(=O)C(C)C | 3.78% (inactive) | – |
| Nc1ccc(O)cc1 | – | 29.8 µM (active) and 48.6 µM (active) and 56.6 µM (active) |
| CCC(C)(Oc1ccc(C2(c3ccc(OC(C)(CC)C(=O)O)cc3)CCCCC2)cc1)C(=O)O (stereo not drawn) | 2.44% (inactive) | – |
| O=Cc1ccc(Cl)cc1 | -1.78% (inactive) | – |
| Cc1ccnc2c1NC(=O)c1cccnc1N2C1CC1 | – | inactive |

| SMILES | viability change, negative = cytotoxic | Potency |
| --- | --- | --- |
| CC(=O)OCC1=C(C(=O)O)N2C(=O)[C@@H](NC(=O)Cc3cccs3)[C@H]2SC1 | -2.18% (inactive) | – |
| O=Nc1ccc(Nc2ccccc2)cc1 | – | 61.4 µM (active) |
| CC1=C(C=O)C(C)(C)CC=C1 | 1.98% [at 95 µM] (inactive) | – |
| CC[C@H]1CN2CCc3cc(OC)c(OC)cc3[C@@H]2C[C@@H]1C[C@H]1NCCc2cc(OC)c(OC)cc21 | – | 6.88 µM (active) |
| CC(C)(C)c1cc(C(C)(C)C)c(O)c(C(C)(C)C)c1 | – | inactive |
| Nc1cc(S(=O)(=O)O)cc2cc(S(=O)(=O)O)cc(O)c12 | -19.1% (inactive) | – |
| CC(C)(C)c1ccccc1 | 6.26% (inactive) | – |
| O=C(O)CCc1ccccc1 | 3.44% (inactive) | – |
| CCC[C@H](N[C@@H](C)C(=O)N1[C@H](C(=O)O)C[C@@H]2CCCC[C@@H]21)C(=O)OCC | 2.24% (inactive) | – |
| CN(C)c1ccc2nc3ccc(=[N+](C)C)cc-3sc2c1 | – | 5.96 µM (active) and 11.7 µM (active) and 17.2 µM (active) |
| CCCCC(CC)COC(=O)CC(C(=O)OCC(CC)CCCC)S(=O)(=O)O (stereo not drawn) | – | inactive |
| Nc1nc2ccccc2[nH]1 | – | inactive |
| Cc1ccc(S(=O)(=O)Oc2ccc(N=Nc3ccc(-c4ccc(N=Nc5c(O)ccc6cc(S(=O)(=O)O)cc(S(=O)(=O)O)c56)c(C)c4)cc3C)cc2)cc1 | – | 54.7 µM (active) and 35.5 µM (active) |
| CC[C@@H](N)CO | -3.42% [at 95 µM] (inactive) | – |
| Cc1cc(C(C)(C)C)c(O)c(C(C)(C)C)c1 | – | inactive |
| CCN(CC)C(=O)Nc1ccc(OCC(O)CNC(C)(C)C)c(C(C)=O)c1 (stereo not drawn) | 7.04% (inactive) | – |
